Activity calls are given as the source filed them. The call rests on the fitted dose curve.
Experiment: qHTS assay to identify small molecule agonists of the sonic hedgehog signaling (Shh) pathway (AID 1259368); further: nearly all actives have a fitted effect of over 15% in size
Settings: NIH/3T3 Gli1-Luc reporter, luciferase, 24 h, stronger effect = higher value; series mostly up to 92.4 µM; activity change: at the top concentration
In short: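 NIH/3T3-derived 3T3Gli1-Luc cells with stably integrated Gli1-driven firefly luciferase, 2,000 cells/well, compounds added after 4 hr. Incubated 24 hr at 37C, 5% CO2; luminescence read after 30 min with luciferase reagent at room temperature.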
On the % scale 0 is the no-effect control and ±100 the full control effect.

Structure (SMILES) | activity change
NS(=O)(=O)c1ccc(Cl)c(S(N)(=O)=O)c1 | -0.149% [at 42.5 µM] (inactive)
O=C(O)c1ccccc1C(=O)Nc1ccc(S(=O)(=O)Nc2nccs2)cc1 | -0.78% [at 42.5 µM] (inactive)
COCC(=O)Nc1c(I)c(C(=O)NCC(O)CO)c(I)c(C(=O)N(C)CC(O)CO)c1I (stereo not drawn) | -1.3% [at 42.5 µM] (inactive)
NC(=O)NC(=O)Cc1ccccc1 | -0.581% [at 42.5 µM] (inactive)
C=CCOC(=O)c1ccc(C(=O)OCC=C)c(C(=O)OCC=C)c1 | 1.04% (inactive)
CC(C)SCc1ccco1 | -0.463% [at 42.5 µM] (inactive)
CCCOC(=O)CCCCC(=O)OCCC | -0.725% (inactive)
C=CCOc1c(Br)cc(C(C)(C)c2cc(Br)c(OCC=C)c(Br)c2)cc1Br | 0.281% [at 42.5 µM] (inactive)
C/C=C(\C)C(=O)OCC/C=C\CC | 0.275% (inactive)
COc1cc([N+](=O)[O-])ccc1N | 0.777% (inactive)
CCN1CN(CC)CN(CC)C1 | -0.471% (inactive)
C=CCOCC(CO)(COCC=C)COCC=C | -0.661% [at 42.5 µM] (inactive)
CC(C)CCCCCCOC(=O)C1CCCCC1C(=O)OCCCCCCC(C)C (stereo not drawn) | -1.28% (inactive)
CCOc1ccc(NC(=O)OC(C)C)cc1OCC | -1.37% (inactive)
NC(Cc1c[nH]c2ccccc12)C(=O)O (stereo not drawn) | -1.27% [at 42.5 µM] (inactive)
O=C1c2ccccc2-c2ccccc21 | 0.0443% (inactive)
CCCCC(CC)COC(=O)c1ccccc1 (stereo not drawn) | 0.0375% (inactive)
c1ccc(CNc2ncnc3nc[nH]c23)cc1 | -1.15% (inactive)
CC(C)CCCC(C)CC=O (stereo not drawn) | -1.12% (inactive)

Structure (SMILES) | activity change
CCN(Cc1cccc(S(=O)(=O)O)c1)c1ccccc1 | 0.934% (inactive)
CO[Si](CCCCl)(OC)OC | -0.259% (inactive)
NS(=O)(=O)c1ccccc1OC(F)(F)F | -1.04% (inactive)
CCOC(=O)CC#N | -0.0944% (inactive)
CCCCCCCCCCC | -0.272% (inactive)
O=c1[nH]c(=O)c2ccccc2o1 | -0.392% [at 42.5 µM] (inactive)
CC(=O)N1CCN(c2ccc(O)cc2)CC1 | 0.304% [at 42.5 µM] (inactive)
COc1cc2c(Nc3ccc(Br)cc3F)ncnc2cc1OCC1CCN(C)CC1 | -0.034% [at 42.5 µM] (inactive)
NS(=O)(=O)c1cc2c(cc1Cl)NC(CC1CCCC1)NS2(=O)=O (stereo not drawn) | -0.0308% [at 42.5 µM] (inactive)
N#CCCOCCOCCC#N | 0.747% (inactive)
Cc1ccc2c(c1)c1c3n2CCNC3CCC1 (stereo not drawn) | -0.999% [at 42.5 µM] (inactive)
C1CCN2C[C@@H]3C[C@@H](CN4CCCC[C@@H]34)[C@H]2C1 | 1.04% [at 42.5 µM] (inactive)
Cn1c(=O)c2c(ncn2CC2OCCO2)n(C)c1=O | -1.17% [at 42.5 µM] (inactive)
O=C(O)c1ccc(OCCN2CCCCC2)cc1 | -0.431% [at 42.5 µM] (inactive)
COC(=O)CCC(=O)O | 0.0701% (inactive)
NS(=O)(=O)c1cc2c(cc1Cl)NC(C(Cl)Cl)NS2(=O)=O (stereo not drawn) | 0.176% [at 42.5 µM] (inactive)
CCCCC(CC)CNC(=O)CC(C)OC(=O)CCC(=O)O (stereo not drawn) | 3.04% [at 42.5 µM] (inactive)
C[C@@H]1C[C@H]2[C@@H]3C[C@H](F)C4=CC(=O)C=C[C@]4(C)[C@@]3(F)[C@@H](O)C[C@]2(C)[C@@]1(O)C(=O)CO | -0.471% [at 42.5 µM] (inactive)
COc1ccc(N=Nc2cc(C)c(N=Nc3ccc(S(=O)(=O)O)cc3)cc2OC)cc1 | 2.81% (inactive)

Reference: PubChem BioAssay (Tox21)
